Measured values published in PubChem BioAssay AID686979 (National Center for Advancing Translational Sciences (NCATS), 2013).
The whole screen tested about 420,000 compounds, of which about 50,000 (12%) were called active. Inconclusive results (about 26%) are left out. The call rests on the fitted dose curve; in most records, active means well fitted inhibition curve with a large enough effect; inconclusive means small, poorly fitted or top-dose-only effect; inactive means flat fitted curve, though single readings scatter. The entries come from a sample that favours actives as a whole.

Assay: qHTS for Inhibitors of human tyrosyl-DNA phosphodiesterase 1 (TDP1): qHTS in cells in presence of CPT; further: nearly all actives have a fitted effect of over 55% in size
Conditions: chicken DT40 Tdp1-/-;hTDP1 cells + 20 nM CPT, ATP luminescence, 48 h; series mostly up to 46.2 µM; activity change, negative = growth inhibition: at the top concentration
In short: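 Chicken DT40 Tdp1-/- cells complemented with human TDP1, 400 cells/well, exposed to compounds plus 20 nM camptothecin for at least 48 h at 37 C; viability read as ATP content by CellTiter-Glo luminescence.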
On the % scale 0 is the no-effect control and ±100 the full control effect; potency means the concentration at half of the fitted maximal effect.

Row | SMILES | activity change, negative = growth inhibition | Potency
1 | Cc1cc(C)c2oc(C(=O)Nc3ccc(S(=O)(=O)N4CCCCCC4)cc3)cc(=O)c2c1 | -6.28% (inactive) | –
2 | Cc1ccc(Cc2c(C)nc3nc(SCC(=O)NCCN4CCOCC4)nn3c2C)cc1 | -20.8% (inactive) | –
3 | CCCn1nc(NC(=O)C(C)C)c2cc3cc(OC)ccc3nc21 | – | 29.1 µM (active)
4 | Cc1ccc(S(=O)(=O)N2CCCCC2)cc1C(=O)N1CCN(CCO)CC1 | -19.4% (inactive) | –
5 | O=c1cnnc(Nc2ccccc2F)[nH]1 | -6.88% (inactive) | –
6 | Cc1ccc(C(=O)O)cc1NC(=O)c1ccc(Cn2nc(C)c(Cl)c2C)o1 | 7.71% (inactive) | –
7 | CC(=O)NC(=S)NNC(=O)c1ccc(Br)cc1 | – | 6.51 µM (active)
8 | CNC(=S)N/N=C/c1cn(Cc2ccc(C)cc2)c2ccccc12 | – | 18.4 µM (active)
9 | CCn1c(SCC(=O)NC2CC2)nnc1-c1ccccc1OC | 6.21% (inactive) | –
10 | CN(C)c1nnnn1-c1ccc(Cl)cc1 | 0.0585% (inactive) | –
11 | COc1ccc(/C=C2\SC(=S)N(CCC(=O)Nc3cccc(C(=O)O)c3)C2=O)cc1OC | -14.9% (inactive) | –
12 | CCOc1ccc(S(=O)(=O)N2CCC(C(=O)OCc3ccc(OC)cc3)CC2)cc1 | -15.7% (inactive) | –
13 | COc1cc2c(=O)n(C)c3ccccc3c2cc1OC | – | 13 µM (active)
14 | Cc1cccn2c(=O)c3cc(C(=O)NCCN4CCOCC4)c(=N)n(Cc4cccnc4)c3nc12 | – | 13 µM (active)
15 | O=C1C=C(c2cccc(Cl)c2)C[C@@H](c2ccc(F)cc2)C1 | -20% (inactive) | –
16 | CC(C)=N/N=C1/NC(=O)C(Cc2ccccc2)S1 (centres undefined) | 8.07% (inactive) | –
17 | CC(=O)Nc1cccc([N+](=O)[O-])c1 | -1.73% (inactive) | –
18 | S=c1[nH]nc(COc2ccccc2)n1-c1ccccc1 | -1.82% (inactive) | –
19 | COc1ccc(Cc2nnc(N/N=C/c3ccccc3O)[nH]c2=O)cc1OC | – | 0.0184 µM (active)
20 | CCC1=Nc2cc(C(=O)NCCCOC(C)C)ccc2Sc2ccc(C)cc21 | – | 0.92 µM (active)
21 | CCOc1c(Nc2cccc(Cl)c2)c(=O)c1=O | -0.433% (inactive) | –
22 | Cc1noc(C)c1S(=O)(=O)N(C)C[C@H]1Oc2ccc(NC(=O)C3CCCCC3)cc2C(=O)N([C@H](C)CO)C[C@@H]1C | -22% (inactive) | –
23 | CCCC(=O)Nc1ccc2c(c1)nc1n2CCSC1 | -0.992% (inactive) | –
24 | C=CCC1(C(=O)N(C)Cc2ccccc2)CCN(C(=O)OC(C)(C)C)CC1 | – | 14.6 µM (active)
25 | CCCCN1C(=S)NC[C@@H]1C(C)CC (some centres undefined) | -7.68% (inactive) | –

Row | SMILES | activity change, negative = growth inhibition | Potency
26 | Cc1cccc(Nc2cc(C)nc(-n3nc(C)cc3C)n2)c1 | – | 3.26 µM (active)
27 | Cc1cc(Nc2ccc(N3CCOCC3)cc2)c2cccc(C)c2n1 | -17.3% (inactive) | –
28 | CCc1ccccc1NC(=O)[C@@H]1CCC(=O)N1C1OC(=O)c2c1ccc(OC)c2OC (some centres undefined) | -13.3% (inactive) | –
29 | O=C(Cc1ccccc1)n1nc(-c2ccccc2)nc1NCc1ccco1 | 13.9% (inactive) | –
30 | COC(=O)C1=C(N)Oc2c(oc(CO)cc2=O)C1c1c(F)cccc1Cl (centres undefined) | -3.14% (inactive) | –
31 | CCOCCCn1c(SCC(=O)Nc2ccc(CC)cc2)nc2ccccc2c1=O | – | 14.6 µM (active)
32 | Cc1cccn2cc(-c3cccc(S(=O)(=O)N4CCCCC4)c3)nc12 | -24% (inactive) | –
33 | O=C(O)CSc1nccc2ccccc12 | -1.02% (inactive) | –
34 | CSc1nc(-c2ccc(F)cc2)nc2c1Cc1c(CO)cnc(C)c1O2 | 7.44% (inactive) | –
35 | CCC1(c2ccccc2)NC(=O)N(CC(=O)Nc2ccccc2C(=O)NC2CCCC2)C1=O (centres undefined) | -29.4% (inactive) | –
36 | CCOC(=O)c1sc(=S)n(-c2cccc(OC)c2)c1N | – | 35.5 µM (active)
37 | CCn1cc(C(=O)NCCO)c(=O)c2cc(F)c(N3CCN(C)CC3)cc21 | -4.68% (inactive) | –
38 | CCOC(=O)N1CCN(c2cc(C)c([N+](=O)[O-])cc2F)CC1 | – | 20.6 µM (active)
39 | CC(=O)c1cccc(-c2cnc3c(NC=O)cc(-c4ccc(N(C)C)cc4)cn23)c1 | – | 7.31 µM (active)
40 | CCCCOc1ccc(C(=O)NCC(=O)OCC(=O)c2c(N)n(C)c(=O)n(C)c2=O)cc1 | 14.1% (inactive) | –
41 | COc1cccc(CN2CCNC(=O)C2CC(=O)N(C)CCc2ccccn2)c1 (centres undefined) | 10.9% (inactive) | –
42 | CCN=c1sc(C(=O)Nc2ccccc2)c(C)n1CC | 2.49% (inactive) | –
43 | CCC(C)N(C(=O)COC(=O)C1C(C(=O)OC)=C(C)NC(C)=C1C(=O)OC)C1CCS(=O)(=O)C1 (centres undefined) | 0.101% (inactive) | –
44 | COc1ccc(S(=O)(=O)NC(CC(=O)NCc2ccccc2OC)c2ccco2)cc1 (centres undefined) | -22.8% (inactive) | –
45 | COc1cccc(C(=O)Nc2nnc(S(=O)(=O)N(C)c3ccccc3)s2)c1 | -2.7% (inactive) | –
46 | CN(C)S(=O)(=O)c1cccc(NC(=O)COC(=O)c2cc(=O)[nH]c(=O)[nH]2)c1 | 4.15% (inactive) | –
47 | COc1cccc2c1C(=O)c1c(O)c3c(c(O)c1C2=O)CC(O)(C(C)=NNC(=O)c1ccc(Cl)c(Cl)c1)CC3OC1CC(N)C(O)C(C)O1 (centres undefined) | – | 0.164 µM (active)
48 | CCOc1ccc(OCC)c(NC(=O)c2cc(C)nc3c2c(C)nn3-c2cccc(Cl)c2C)c1 | 3.56% (inactive) | –
49 | Cc1ccc(C)c(-c2nnc(NC(=O)CS(=O)(=O)c3ccccc3)o2)c1 | – | 11.6 µM (active)
50 | COc1ccc(C(=O)N2CCCN(C)CC2)c(OC)c1 | -4.48% (inactive) | –

Row | SMILES | activity change, negative = growth inhibition | Potency
51 | O=NN(CCCl)C(=O)NCCc1cccc[n+]1[O-] | -1.12% (inactive) | –
52 | CC(C)OCC(O)CN1CCN(C(c2ccccc2)c2ccccc2)CC1 (centres undefined) | -17.3% (inactive) | –
53 | Cc1nnsc1C(=O)N/N=C/c1cccc(C(F)(F)F)c1 | 2.4% (inactive) | –
54 | COC(=O)c1ccc(NC(=O)CSc2nnc(CNc3ccc(OC)cc3)n2C)cc1 | 5.11% (inactive) | –
55 | COc1ccc2c(C(=O)c3ccc(C)cc3)n(CCC(N)=O)[n+]([O-])c2c1 | -8.64% (inactive) | –
56 | CCn1cc(C(=O)OCC(=O)Nc2cccc(C)c2)c(=O)c2ccc(C)nc21 | -10% (inactive) | –
57 | O=C(CSc1nc(-c2ccco2)cc(C(F)(F)F)n1)NCc1cccs1 | -9.45% (inactive) | –
58 | CC(C)COc1ccc(C(=O)NNC(=O)CCC(=O)c2cccs2)cc1 | -2.08% (inactive) | –
59 | COc1ccc(N=Nc2ccc(O)c(P(=O)(c3ccccc3)c3ccccc3)c2)cc1 | -16.4% (inactive) | –
60 | COc1cccc(Cn2cnc3c([N+](=O)[O-])c(C)c(C)cc32)c1 | -13% (inactive) | –
61 | CC(=O)c1cccc(NC(=O)c2nc(-c3ccccc3)n(-c3cccc(C)c3)n2)c1 | – | 16.4 µM (active)
62 | O=C(CC1C(=O)NCCN1Cc1ccc(-c2ccccc2)cc1)NCc1ccncc1 (centres undefined) | -29.6% (inactive) | –
63 | CCOc1ccc(NC(=O)c2ccc(NC(=O)COC(=O)c3ccc(NC(=O)CC#N)cc3)cc2)cc1 | -19.3% (inactive) | –
64 | COCCNC(=O)C1CCN(S(=O)(=O)c2ccc3c(c2)OCCO3)CC1 | -10.3% (inactive) | –
65 | COc1ccc(Cn2c(-c3ccc(Cl)cc3)c[n+]3ccccc23)cc1 | – | 1.84 µM (active)
66 | CCN(CC)c1ccc(NC(=O)CN2CCN(CC(=O)Nc3ccc(Cl)cc3)CC2)cc1 | – | 23.1 µM (active)
67 | Cc1onc(C(=O)NN)c1-c1csc(COc2ccccc2)n1 | 7.79% (inactive) | –
68 | CN(C(=O)CC1C(=O)NCCN1Cc1ccc2ccccc2c1)C1CCOCC1 (centres undefined) | 5.07% (inactive) | –
69 | O=C(COC(=O)c1ccc(F)cc1)Nc1ccc2c(c1)OCO2 | -13.4% (inactive) | –
70 | Cc1cccc(CS(=O)(=O)c2ncc(Cl)c(C(=O)Nc3ccc(F)cc3)n2)c1 | – | 1.3 µM (active)
71 | Cc1cccc(N(C(=O)c2csnn2)C(C(=O)NCc2ccccc2)c2ccncc2)c1 (centres undefined) | -22% (inactive) | –
72 | COc1ccc(C(CNC(=O)c2ccc(OCc3cscn3)cc2)N2CCCC2)cc1 (centres undefined) | -10.8% (inactive) | –
73 | CCOC(=O)c1cn(CC)c2cc(F)c(F)cc2c1=O | 1.13% (inactive) | –
74 | FC(F)(F)c1ccnc(Oc2ccc(C3=NCCS3)cc2)c1 | -0.223% (inactive) | –
75 | CCOC(OCC)c1ccc(/C=C\c2nccc(N)n2)cc1 | -14.8% (inactive) | –

Row | SMILES | activity change, negative = growth inhibition | Potency
76 | CCN(C[C@H]1N[C@@](CC)(C(=O)OC)[C@H]2C(=O)N(C)C(=O)[C@@H]12)C(=O)Nc1ccc(F)cc1 | 1.04% (inactive) | –
77 | COc1cc(C)nc(N2CCCC(C(=O)NCC(C)C)C2)n1 (centres undefined) | -14.4% (inactive) | –
78 | CCCCCCCCCCOC(=O)C[N+](C)(C)CC1CCCCC1O (centres undefined) | -13.4% (inactive) | –
79 | CC(=O)Oc1ccc(C(C)=O)c2c1OCCO2 | -4.02% (inactive) | –
80 | Oc1ccc(Br)cc1C=Nc1ccc2[nH]ncc2c1 | -6.55% (inactive) | –
81 | Cc1cccc(NC(=O)c2ccc(COc3ccccc3[N+](=O)[O-])o2)n1 | -4.93% (inactive) | –
82 | COCCCN(C(=O)CSCc1ccc(C)cc1)c1c(N)n(Cc2ccccc2)c(=O)[nH]c1=O | -1.77% (inactive) | –
83 | Cc1ccc(-c2cc(C(=O)NN)n[nH]2)o1 | -2.74% (inactive) | –
84 | Cc1ccccc1NC(=O)Cn1c(=O)n(Cc2ccco2)c(=O)c2ccc(C(=O)NC3CCCC3)cc21 | -7.3% (inactive) | –
85 | Cc1ccc(NC(=O)CN2CCc3ccccc3C2)cc1C | -29.3% (inactive) | –
86 | CCOc1ccc(-c2nnc(-c3ccco3)o2)cc1 | -12% (inactive) | –
87 | COc1ccc(-c2nn(-c3ccccc3)cc2/C=N/Nc2ccccn2)cc1OC | – | 7.31 µM (active)
88 | CCOC(=O)[C@@H]1[C@H]2COc3cc(OC)ccc3[C@@H]2N2C(=O)N(c3cccc(C)c3)C(=O)[C@@]12C | -19.9% (inactive) | –
89 | CCOc1ccc(N(C)Cc2cc(=O)oc3ccc(OC)cc23)cc1 | -25.6% (inactive) | –
90 | CCC(CO)Oc1cc(NC(=O)c2ccc(Cl)cc2)c2ncn(C(C)C)c2c1 (centres undefined) | -5.07% (inactive) | –
91 | N#CC1=C(N)Oc2c(ccc3cccnc23)C1c1ccncc1 (centres undefined) | -20.9% (inactive) | –
92 | Cc1cc(C)cc(NC(=O)Cc2csc(C)n2)c1 | 10% (inactive) | –
93 | CCOc1ccccc1NC(=O)C1CCCN(C(=O)Nc2ccccc2)C1 (centres undefined) | -4% (inactive) | –
94 | COc1ccccc1C(=O)NC(=O)COC(=O)c1ccco1 | 17.6% (inactive) | –
95 | CCC1CCC2(CC1)NC(=O)N(CC(=O)Nc1ccc(OC)cc1)C2=O (centres undefined) | -25.3% (inactive) | –
96 | NS(=O)(=O)c1ccc(Nc2nc(-c3ccccc3)cs2)cc1 | -14.1% (inactive) | –
97 | Cc1cc2ccccn2c1C(=O)c1cccc(F)c1 | -23.5% (inactive) | –
98 | COc1cccc(NC(=O)CSc2nnc(Cc3ccc(OC)c(OC)c3)o2)c1 | 0.397% (inactive) | –
99 | COc1cccc(Cn2c(SCc3ccc(C(=O)N4CCC(C)CC4)cc3)nc3ccncc32)c1 | – | 11.6 µM (active)
